Data on 38 molecules can be found in the supplement of paper PMC6897291.

Structures can show the parent of a compound that is named as a salt.

This test relates to RIVA. Nature of the test: growth inhibition by drug alone (1 - RLU/untreated control) (fraction); higher = stronger inhibition. As to conditions: 100 nM; time (day): 6; 177Lu-lilotomab satetraxetan 0 ug/ml. The method in brief:
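RIVA or U-2932 cells, untreated or pretreated 18 h with a radiolabelled anti-CD37 antibody conjugate (~600 MBq/mg; 0.5 µg/ml RIVA, 1 µg/ml U-2932), were washed and seeded at 3,000 cells/well on plates pre-printed with the Selleck Cambridge Cancer Compound library. Doses were 10/100 nM (RIVA) or 10/1,000 nM (U-2932). RealTime-Glo luminescence was read daily from day 3 after 1 h at 37°C. Growth inhibition is 1 − RLU/mean of 48 untreated no-drug wells per plate.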
For the molecule `COc1ccc(S(=O)(=O)Nc2cccnc2Nc2ccc(O)cc2)cc1`, the “growth inhibition by drug alone” value was -0.581.

With `C[C@]12CCC(=O)C=C1CC[C@@H]1[C@@H]2[C@@H](O)C[C@@]2(C)[C@H]1CC[C@]2(O)C(=O)CO` [Hydrocortisone (Cortisol)], the “growth inhibition by drug alone” value is -0.697.

In the case of `COc1cc(OC2CCN(C)CC2)ccc1Nc1ncc2c(n1)n(C1CCCC1)c(=O)n2C`, the “growth inhibition by drug alone” value is -0.66.

On to `Nc1nc(F)nc2c1ncn2[C@@H]1O[C@H](CO)[C@@H](O)[C@@H]1O` [Fludarabine (Fludara)], for which the “growth inhibition by drug alone” value was -0.228.

`Nc1nc(Nc2ccc(S(N)(=O)=O)cc2)nn1C(=O)c1c(F)cccc1F`: the “growth inhibition by drug alone” value was -0.218.

Consider `Nc1ncn([C@@H]2O[C@H](CO)[C@@H](O)[C@H]2O)c(=O)n1` [Azacitidine (Vidaza)], for which the “growth inhibition by drug alone” value was -0.406.

For the molecule `COc1cc2nccc(Oc3ccc(NC(=O)NC4CC4)c(Cl)c3)c2cc1C(N)=O` [E7080 (Lenvatinib)], the “growth inhibition by drug alone” value was -0.219.

Consider `Nc1ccn([C@@H]2O[C@H](CO)[C@@H](O)[C@@H]2O)c(=O)n1` [Cytarabine], for which the “growth inhibition by drug alone” value was found to be 0.023.

As for `Nc1cccc2c1C(=O)N(C1CCC(=O)NC1=O)C2=O` (stereo not drawn) [Pomalidomide], the “growth inhibition by drug alone” value is -0.196.

For `CN(C)c1nc(N(C)C)nc(N(C)C)n1` [Altretamine (Hexalen)], the “growth inhibition by drug alone” value is -0.694.

Turning to `Cc1[nH]c(/C=C2\C(=O)Nc3ccc(S(=O)(=O)N(C)c4cccc(Cl)c4)cc32)c(C)c1C(=O)N1CCN(C)CC1`, the “growth inhibition by drug alone” value was -0.342.

Turning to `O=C(O[C@@H]1Cc2c(O)cc(O)cc2O[C@@H]1c1cc(O)c(O)c(O)c1)c1cc(O)c(O)c(O)c1` [(-)-Epigallocatechin gallate], the “growth inhibition by drug alone” value is -0.545.

For the molecule `CCc1c2c(nc3ccc(OC(=O)N4CCC(N5CCCCC5)CC4)cc13)-c1cc3c(c(=O)n1C2)COC(=O)[C@]3(O)CC` [Irinotecan HCl Trihydrate (Campto)], the “growth inhibition by drug alone” value came to 0.00676.

In the case of `S=C(NCc1ccc2c(c1)OCO2)N1CCN(c2ncnc3c2oc2ccccc23)CC1` [Amuvatinib (MP-470)], the “growth inhibition by drug alone” value worked out at 0.0541.

With `COc1ccc2c3n(c(=NC(=O)c4cccnc4)nc2c1OC)CCN3`, the “growth inhibition by drug alone” value is -0.048.

Turning to `C#Cc1cccc(Nc2ncnc3cc(OCCOC)c(OCCOC)cc23)c1` [Erlotinib HCl], the “growth inhibition by drug alone” value was 0.46.

`Cc1ccc(-c2cc(C(F)(F)F)nn2-c2ccc(S(N)(=O)=O)cc2)cc1` [Celecoxib]: the “growth inhibition by drug alone” value was -0.232.

As to `N#CC[C@H](C1CCCC1)n1cc(-c2ncnc3[nH]ccc23)cn1`, the “growth inhibition by drug alone” value is -0.247.

With `CCc1cncnc1N1CCN(Cc2nc3ccc(C(F)(F)F)cc3[nH]2)CC1`, the “growth inhibition by drug alone” value is -0.192.

For `CCN(CC)C(=S)SSC(=S)N(CC)CC` [Disulfiram (Antabuse)], the “growth inhibition by drug alone” value was -0.423.

For `CC(C)[C@H](C(=O)Nc1ccc(C(=O)NO)cc1)c1ccccc1`, the “growth inhibition by drug alone” value is 0.884.

On to `CC(=O)O[C@]1(C(C)=O)CC[C@H]2[C@@H]3C=C(C)C4=CC(=O)CC[C@]4(C)[C@H]3CC[C@@]21C` [Megestrol Acetate], for which the “growth inhibition by drug alone” value is -0.147.

As for `COc1cc2ncnc(Nc3cccc(Br)c3)c2cc1OC`, the “growth inhibition by drug alone” value was -0.167.

`N#Cc1ccc(C(c2ccc(C#N)cc2)n2cncn2)cc1` [Letrozole]: the “growth inhibition by drug alone” value is -0.242.

On to `CC(=O)c1c(C)c2cnc(Nc3ccc(N4CCNCC4)cn3)nc2n(C2CCCC2)c1=O`, for which the “growth inhibition by drug alone” value was -0.285.

Regarding `COc1cccc2c1C(=O)c1c(O)c3c(c(O)c1C2=O)C[C@@](O)(C(=O)CO)C[C@@H]3O[C@H]1C[C@H](N)[C@H](O)[C@H](C)O1` [Doxorubicin (Adriamycin)], the “growth inhibition by drug alone” value came out at 0.915.

As to `CC(C)(C)c1[nH]cnc1/C=c1\[nH]c(=O)/c(=C/c2ccccc2)[nH]c1=O` [NPI-2358 (Plinabulin)], the “growth inhibition by drug alone” value came out at 0.963.

Take `COc1cc(Nc2ncc3c(n2)-c2ccc(Cl)cc2C(c2c(F)cccc2OC)=NC3)ccc1C(=O)O` [MLN8237 (Alisertib)]: the “growth inhibition by drug alone” value came to 0.599.

On to `O=c1[nH]cc(F)c(=O)[nH]1` [Adrucil (Fluorouracil)], for which the “growth inhibition by drug alone” value was -0.619.

Take `CC(C)c1ccc(Cn2ccc3c4c(N)nc(NC5CC5)nc4ccc32)cc1`: the “growth inhibition by drug alone” value is 0.444.

On to `CC/C(=C(\c1ccccc1)c1ccc(OCCN(C)C)cc1)c1ccccc1` [Tamoxifen Citrate (Nolvadex)], for which the “growth inhibition by drug alone” value turned out to be 0.322.

For `Cn1cc(C2=C(c3ccc(Cl)cc3Cl)C(=O)NC2=O)c2ccccc21`, the “growth inhibition by drug alone” value was -0.481.

In the case of `c1ccc(-c2nn3c(c2-c2ccnc4cc(OCCN5CCOCC5)ccc24)CCC3)nc1`, the “growth inhibition by drug alone” value is -0.522.

Turning to `O=C(NCCS(=O)(=O)c1ccc(C(F)(F)F)cn1)c1ccc(Cl)cc1`, the “growth inhibition by drug alone” value is -0.458.

`Cc1ccc(S(=O)(=O)C=CC#N)cc1`: the “growth inhibition by drug alone” value is -0.129.

Regarding `CCC1=C[C@@H]2CN(C1)Cc1c([nH]c3ccccc13)[C@@](C(=O)OC)(c1cc3c(cc1OC)N(C)[C@H]1[C@@](O)(C(=O)OC)[C@H](OC(C)=O)[C@]4(CC)C=CCN5CC[C@]31[C@@H]54)C2` [Vinorelbine (Navelbine)], the “growth inhibition by drug alone” value was 0.972.

For `Cc1cc(Nc2cc(N3CCN(C)CC3)nc(/C=C/c3ccccc3)n2)n[nH]1`, the “growth inhibition by drug alone” value is -0.539.

Regarding `CN(N=O)C(=O)N[C@@H](C=O)[C@@H](O)[C@H](O)[C@H](O)CO` [Streptozotocin (Zanosar)], the “growth inhibition by drug alone” value was -0.376.
